Source: PubChem
Only some compounds are listed: those with a hit (about 3.3% of all), similar ones and a draw of the others.
UHRF1 MBD2 ctr – UHRF1 methylated DNA binding inhibitors, primary screen, counter-screen for MBD2 inhibitor project, biochemical, TR-FRET, human UHRF1, single concentration. E3 ubiquitin-protein ligase UHRF1 (Homo sapiens), Q96T88. UHRF1 binding to methylated oligo. inhibition, % at 4.4 µM. 370,000 tested, 0.75% active; in the data active means inhibition above about 21%;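 further: UHRF1 SRA domain binding a hemimethylated CpG hairpin DNA probe; 0% = median of test compound wells and 100% = reference inhibitor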
Target sequence (Q96T88 whole entry, looked up, the tested form may be a part): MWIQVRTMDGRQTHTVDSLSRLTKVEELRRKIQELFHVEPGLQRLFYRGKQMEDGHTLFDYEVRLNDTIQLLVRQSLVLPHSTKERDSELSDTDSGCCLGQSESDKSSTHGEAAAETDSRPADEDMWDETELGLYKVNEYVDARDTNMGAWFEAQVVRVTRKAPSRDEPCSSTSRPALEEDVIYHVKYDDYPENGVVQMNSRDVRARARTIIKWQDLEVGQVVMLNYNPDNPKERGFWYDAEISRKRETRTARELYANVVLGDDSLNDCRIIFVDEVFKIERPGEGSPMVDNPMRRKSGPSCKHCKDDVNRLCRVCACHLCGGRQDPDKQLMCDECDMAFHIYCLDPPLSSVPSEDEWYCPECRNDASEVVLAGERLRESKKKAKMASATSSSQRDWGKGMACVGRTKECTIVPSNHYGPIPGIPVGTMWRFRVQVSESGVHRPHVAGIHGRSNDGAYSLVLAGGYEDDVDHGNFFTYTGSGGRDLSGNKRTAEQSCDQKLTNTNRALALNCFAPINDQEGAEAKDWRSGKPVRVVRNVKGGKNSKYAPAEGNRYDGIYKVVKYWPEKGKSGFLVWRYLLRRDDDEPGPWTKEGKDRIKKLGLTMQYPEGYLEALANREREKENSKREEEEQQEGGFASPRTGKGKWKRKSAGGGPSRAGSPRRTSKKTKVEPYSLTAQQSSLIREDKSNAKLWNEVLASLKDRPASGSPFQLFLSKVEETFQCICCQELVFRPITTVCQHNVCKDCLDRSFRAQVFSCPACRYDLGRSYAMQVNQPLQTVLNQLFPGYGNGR
PRMT1 inh – PRMT1 methyltransferase inhibitors, primary screen, biochemical, fluorescence polarization. Protein arginine N-methyltransferase 1 (Homo sapiens), Q99873. recombinant PRMT1, activity-based probe fluorescence polarization. inhibition, % at 2.79 µM. 370,000 tested, 1.3% active. AID 652257, 2013;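 active means inhibition above about 21% made by adding two undisclosed values, limit read from the data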
PfM18AAP inh – PfM18AAP inhibitors, malaria aminopeptidase, primary screen, biochemical, QFRET, recombinant enzyme; H-Glu-NHMec fluorogenic cleavage; inhibition, % at 7.35 µM; 290,000 tested, 1.2% active; AID 1822, 2009;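 active means inhibition above the campaign mean inhibition over all tested compounds plus 3 SD, cut at about 28% in these data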;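 further: 0% = plate median of test compound wells and 100% = 2 mM ZnCl2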
PfG6PD inh – PfG6PD enzyme inhibitors, primary screen, biochemical, fluorescence intensity, uHTS; glucose-6-phosphate dehydrogenase-6-phosphogluconolactonase (Plasmodium falciparum 3D7); PfGluPho enzyme, NADPH resazurin-diaphorase fluorescence; inhibition, % at 20 µM; 350,000 tested, 0.78% active; AID 504690, 2011;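 active means inhibition reaching at least a set limit at 20 µM in the primary screen, cut at about 59% in these data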;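 further: 0% = DMSO wells with substrate and 100% = DMSO wells lacking glucose-6-phosphate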
MBD2 inh – inhibitors of MBD2 binding to methylated DNA, primary screen, biochemical, TR-FRET, DNA-binding domain, human; 370,000 tested, 0.31% active; inhibition, % at 4.4 µM; MBD2 binding to methylated oligonucleotide; Methyl-CpG-binding domain protein 2 (Homo sapiens), Q9UBB5; in the data active means inhibition above about 13%
PRMT1 inh conf – PRMT1 methyltransferase inhibitors, confirmation, biochemical, fluorescence polarization, triplicate; 3,300 tested, 42% active; AID 687036, 2013; recombinant His-PRMT1, activity-based probe fluorescence polarization; shares compounds with PRMT1 inh; inhibition, % at 2.79 µM;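 active means mean inhibition across replicates above the hit cutoff derived for the earlier primary screen, cut at about 22% in these data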
Active calls of the source: *; . = no result shown.

SMILES | UHRF1 MBD2 ctr | PRMT1 inh | PfM18AAP inh | PfG6PD inh | MBD2 inh | PRMT1 inh conf
Cc1cccc(NCCC(=O)c2ccc([N+](=O)[O-])cc2)c1C | -0.9 | 49.9* | -7.6 | 9.1 | 2.1 | 65.7*
O=C1NCCCCC1NC1CC(=O)N(c2ccccc2)C1=O (stereo not drawn) | 1.5 | 34.4* | -44.4 | 2.4 | 1.4 | 7.3
NC(=O)c1ccc(NC(=S)NCc2ccco2)cc1 | 0.6 | 3.0 | -0.5 | -6.0 | 3.0 | .
O=C(Nc1cccc(Cl)c1)c1ccc2ncsc2c1 | 6.1 | 31.9* | 4.1 | 5.5 | 5.4 | -2.0
O=C(O)/C=C/C(=O)Nc1ccccc1-c1ccccc1 | -3.1 | 29.7* | -145.8 | 7.9 | -2.4 | -1.5
O=C(CCCN1C(=O)c2ccccc2C1=O)N1CCc2ccccc2C1 | 3.5 | 3.1 | -14.3 | -15.0 | 5.0 | .
CCC(C)(C)NC(=O)c1cc(C(=O)OC)cc([N+](=O)[O-])c1 | 4.5 | 3.4 | 7.3 | -0.3 | -4.0 | .
COc1ccc(N2C(=O)NC(NS(=O)(=O)c3ccccc3)(C(F)(F)F)C2=O)cc1 (stereo not drawn) | 0.5 | 2.9 | 3.2 | -11.8 | 5.8 | .
C=CCn1c(COc2ccc(Cl)cc2)nnc1SCC(=O)c1ccc(-c2ccccc2)cc1 | -0.1 | 8.4 | . | . | -2.0 | .
O=C(Nc1nc(-c2ccco2)c(-c2ccco2)s1)C1CC(=O)N(c2ccc3c(c2)OCCO3)C1 (stereo not drawn) | 9.3 | 37.7* | 14.9 | 48.6 | 8.9 | 10.1
NS(=O)(=O)c1ccc(N=C2C(=O)Nc3ccccc32)cc1 | -3.8 | 5.8 | -2.4 | -17.6 | -0.7 | .
CCOC(=O)c1c(C)n(C)c2ccc(OC)c(NC(=O)CN3CCCCC3)c12 | 2.4 | -2.8 | -7.1 | 10.5 | 0.2 | .
COc1ccc(N2C(=O)CC(Sc3nc4ccccc4s3)C2=O)cc1 (stereo not drawn) | 6.5 | 34.9* | -36.1 | -7.4 | 4.4 | 3.9
Cc1ccc(/C=C2/NC(=O)N(c3ccccc3)C2=O)o1 | -0.2 | 59.8* | 8.5 | 9.4 | -1.7 | 30.5*
Cn1c(=O)c(NCCO)c2c3c(cccc31)C(=O)c1ccccc1-2 | -91.3 | 184.3* | -0.5 | -14.7 | -33.7 | 184.2*
O=c1ccc2cc3c4c(c2o1)CCCN4CCC3 | -12.0 | 71.7* | 9.6 | 31.7 | -8.8 | 66.5*
COC(=O)c1c(NC(=O)c2ccoc2C)sc2c1CCC2 | -0.2 | 2.2 | -3.3 | 10.0 | -1.0 | .
C[C@H]1[C@@H](OC(=O)NCc2cccs2)CC[C@@]23CCCN2C(=O)CCC[C@@H]13 | -3.5 | -1.1 | . | . | -0.4 | .
CCOc1ccccc1NC(=O)CSc1ccc(-c2ccco2)nn1 | -1.8 | 25.1* | -34.0 | 19.0 | -3.5 | 48.4*
Cc1ccc(NC(=O)CSC(N)=O)cc1Cl | -1.3 | 28.4* | 5.8 | 11.9 | -0.9 | 89.2*
Clc1cccc(Cc2c(-c3ccco3)nc3ccc(Cl)cn23)c1 | 8.1 | 47.0* | . | . | 1.6 | 17.1
COc1ccccc1/C=N/NC(=O)CO | 0.1 | -2.8 | 1.3 | 24.5 | -4.4 | .
C=CCN(C(=O)[C@@H](C)[C@@H](O)c1ccc(C(C)=O)cc1)c1ccccc1 | 1.8 | -0.6 | . | . | -0.5 | .
COC(=O)C1CCN(C2CC(=O)N(c3cc(C)cc(C)c3)C2=O)CC1 (stereo not drawn) | 5.4 | 56.8* | -23.4 | -4.1 | 2.4 | -2.4
COc1ccc(OCc2cc(C(=O)NCC(C)(C)N3CCOCC3)no2)c(Cl)c1 | 2.9 | -1.3 | 4.2 | -7.6 | 0.2 | .
SMILES | UHRF1 MBD2 ctr | PRMT1 inh | PfM18AAP inh | PfG6PD inh | MBD2 inh | PRMT1 inh conf
OC(c1ccccc1)(c1ccccc1)C1CCN(CCCOc2ccncc2)CC1 | 0.7 | -1.4 | . | . | -0.9 | .
COc1ccc2nc(N(CCN(C)C)C(=O)c3ccc4ncsc4c3)sc2c1 | 2.1 | 16.1 | . | 34.0 | -3.9 | .
COc1ccc(/C(O)=C2\C(=O)C(=O)N(CC3CCCO3)C2c2cc(OC)ccc2OC)cc1 (stereo not drawn) | -2.7 | 3.6 | 8.3 | -10.2 | -0.7 | .
COCCCN1C(=O)[C@H](CC(=O)N2CCOCC2)[C@]2(C(=O)OC)CCCCC=C12 | 0.3 | 1.9 | . | . | 2.3 | .
N#Cc1cc2c(=O)n3ccccc3nc2n(Cc2ccco2)c1=NC(=O)c1ccco1 | 22.0* | 31.9* | -13.4 | -4.6 | 3.9 | 2.4
COc1ccc(N=c2scc(-c3ccc(OC)cc3)n2CCO)cc1 | 1.2 | 35.9* | -3.2 | 16.3 | 3.1 | 8.1
O=C(N/N=C\c1ccccc1OCc1ccccc1)c1ccco1 | 9.4 | 2.3 | 3.3 | -10.5 | 2.7 | .
CC(=O)NC1=C(NC2CCS(=O)(=O)C2)C(=O)c2ccccc2C1=O (stereo not drawn) | -5.3 | 43.9* | 4.5 | -2.8 | -12.6 | 67.4*
S=c1[nH]c2ccc(Cc3ccc4[nH]c(=S)[nH]c4c3)cc2[nH]1 | 0.6 | 30.2* | 14.8 | 37.3 | -0.2 | 6.6
CCCC(=O)NC(=S)Nc1sc2c(c1C(N)=O)CCC2 | 5.4 | 14.6 | 10.9 | -2.0 | 6.1 | .
COc1ccc(CCN2C(=O)CN(Cc3ccccc3)CC2=O)cc1OC | 0.6 | 1.2 | -5.9 | -3.6 | 3.0 | .
COC(=O)[C@H](C(C)C)N(Cc1cn(Cc2ccccc2)nn1)S(=O)(=O)c1ccc(F)cc1Br | 15.7 | 3.2 | . | . | 7.2 | .
O=C1C2CC=CCC2C(=O)N1c1ncn[nH]1 (stereo not drawn) | -0.5 | 0.1 | 9.6 | -10.6 | 1.6 | .
COC(=O)C1=C(Nc2ccccc2NC(=O)c2ccccc2C(=O)O)CSC1 | -0.3 | 25.7* | 6.0 | 24.1 | -5.1 | 6.5
CC(C)OC(=O)CSc1nnc(-c2ccc(C(C)(C)C)cc2)n1N | 1.4 | 52.9* | 26.4 | 48.7 | -2.5 | 59.7*
CCCOc1ccc(N2C(=O)CC(NCCNc3ccc([N+](=O)[O-])cn3)C2=O)cc1 (stereo not drawn) | -0.4 | 32.2* | -6.2 | -2.0 | -1.9 | 4.3
CC(=O)Nc1ccc(SCC(=O)c2cc(C)n(C)c2C)cc1 | -1.3 | 36.1* | 6.3 | -13.7 | 1.0 | 15.7
